Inconclusive results are not listed. The source made the active and inactive calls. Unless noted, calls come from the whole dose curve; as a rule, active = well fitted curve in either direction with a large enough effect (not every such curve was filed as active); inconclusive = small, poorly fitted or top-dose-only effect, or another doubt; inactive = flat fitted curve, though single readings scatter. Bounds are passed on as bounds.

Assay [1] addresses Lysosomal acid glucosylceramidase (Homo sapiens) (UniProt P04062). The experiment in a line: Glucocerebrosidase-p2 (AID 348; in the data active = potency below about 10 µM; note: potency is the fitted concentration of half-maximal effect). The note with it: purified GBA, blue fluorogenic substrate, 40 min. The method in brief: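 Normal human glucocerebrosidase (0.2 nM) with blue fluorogenic substrate (80 uM final) in citrate/phosphate pH 5.9 with 10mM sodium taurocholate, 0.01% tween-20; 40 min RT, NaOH/glycine stop; fluorescence Ex 365/Em 440; AC50 from a titration from 0.6 nM upwards.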

Assay [2] can be described thus: AP1 Signaling Pathway (AID 357).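 Note: ME-180 reporter cells stimulated with EGF at its EC50 level; % is set by controls: 0 for no effect and ±100 for the full control effect.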 As to conditions: ME-180 AP-1-bla reporter, EGF-induced, beta-lactamase ratio, 5 h; at 7.69 µM (top of the series) unless noted. Put shortly:
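A ratiometric CCF4 readout (405 nm excitation; 460 and 530 nm emission) quantified AP-1-driven beta-lactamase in ME-180 cells after 5 h with compound and EC50 EGF; AC50 values were derived for activators and inhibitors.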

Assay [3] addresses Cytochrome P450 1A2 (Homo sapiens) (UniProt P05177). Nature of the assay: p450-cyp1a2 (AID 410; calls by dose curve; note: potency is the fitted concentration of half-maximal effect;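 for activity change, negative = inhibition: -100% = full effect of reference inhibitor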). As to conditions: recombinant CYP1A2, luciferin-ME demethylation, luminescence; series mostly up to 57 µM. Put shortly:
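Read-out is luminescence from luciferin produced by CYP1A2 demethylation of Luciferin-ME (100uM, at Km). Detection reagent stopped the 60 min NADPH-dependent reaction; signals were normalized to 57 uM furafylline.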

Assay [4] is described as follows: NFAT Signaling Pathway (AID 444).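 Note: carbachol stimulus at about its EC50 of 1 µM final; % is set by controls: 0 for no effect and ±100 for the full control effect.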 As to conditions: Jurkat NFAT-bla M1, carbachol, beta-lactamase ratio, 5 h; at 7.69 µM (top of the series) unless noted. The method in brief: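 Jurkat cells with NFAT-driven β-lactamase reporter and co-expressed M1 receptor, stimulated with carbachol (final 1 uM, ~EC50), compound titration, 5 h at 37 °C. CCF4 loaded 1 h at RT; 460/530 nm ratio gave %activity and AC50.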

A short description of assay [5]: Stat Signaling Pathway (AID 446).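 Note: ME-180 cervical cancer cells given 40 pM IL-6 alongside compound; SIE-controlled beta-lactamase reporter measured as 460/530 nm FRET emission ratio; % is set by controls: 0 for no effect and ±100 for the full control effect.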 As to conditions: ME-180 SIE beta-lactamase reporter, IL-6 stimulated, 5 h; at 7.69 µM (top of the series) unless noted. The method in brief: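 Compound effects on IL-6-induced STAT reporter activity were measured in ME-180 cells. After overnight culture, cells were co-treated with 40 pM IL-6 for 5 hrs before beta-lactamase substrate loading at room temperature.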

Assay [6] addresses Glucocorticoid receptor (Homo sapiens) (UniProt P04150). The experiment in a line: GR-EFC Redistribution (AID 451; calls by dose curve; note: potency is the fitted concentration of half-maximal effect). As to conditions: CHO-K1 GR-EFC translocation, beta-gal luminescence, 2 h. Put shortly: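 CHO-K1 cells expressing nuclear EA and GR-ED fragments of b-gal; compounds titrated up to 46 uM final, 2 h at 37 C. GR nuclear translocation read as complemented b-gal luminescence after 1 h RT detection.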

Assay [7] concerns the target Mitogen-activated protein kinase 10 (Mus musculus) (UniProt Q61831). The experiment in a line: JNK3 AlphaScreen Assay (AID 530).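 Note: kinase came from lysate of stimulated human HepG2 cells; signal reports phosphorylation of biotinylated GST-cJun 1-79 at Ser73 with 10 µM ATP; % is set by controls: 0 for no effect and ±100 for the full control effect.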 As to conditions: JNK3 lysate, c-Jun phosphorylation; series mostly up to 57.1 µM. The method in brief: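 HepG2 lysate (IL-1b/TNFa pre-activated) + biotin-GST-cJun 1-79 + anti-pSer73 cJun; cpd titration, 15 min RT; ATP 10 uM start; Tris pH 7.6, MgCl2, DTT, vanadate; beads in EDTA buffer; AlphaScreen.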
A general note: Alpha assays give light when donor and acceptor beads are brought close together.

Assay [8] has as its target 3',5'-cyclic-AMP phosphodiesterase 4B (Homo sapiens) (UniProt Q07343). Nature of the assay: qHTS Assay for Inhibitors of PDE-IV (AID 607; active = well fitted activation curve with a large enough effect in the main read-out, with a control signal flat, not every such curve was filed as active; note: % of control where 0% means no effect). As to conditions: HEK293 ACTOne CNG channel cells, membrane potential fluorescence; series mostly up to 22.9 µM. The method in brief:
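ACTOne HEK293 cells carry a modified cAMP-gated CNG channel and express endogenous PDE4; plated 1000 cells/well, compounds up to 22.9 uM final. Membrane-potential dye fluorescence (ex 535/em 590) was read; parental cells received 10 uM forskolin + 100 uM RO 20-1724.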
In general terms: Quantitative high-throughput screening tests each substance at several concentrations.

The target of assay [9] is Cytochrome P450 3A4 (Homo sapiens) (UniProt P08684). Nature of the assay: qHTS Assay for Activators of Cytochrome P450 3A4 (AID 885; active = well fitted curve in the direction sought with a large enough effect; an effect the other way counts as inactive or inconclusive; note: nearly all actives have a fitted effect of over 65% in size). The note with it: recombinant CYP3A4, Luciferin-PPXE luminescence, 60 min; series mostly up to 57.1 µM. The method in brief:
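CYP3A4 activity: Luciferin-PPXE O-dealkylation, 25uM substrate, 200mM KPO4, RT throughout. Read-out is luciferase luminescence; higher values reflect activation.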

The target of assay [10] is Cytochrome P450 2D6 (Homo sapiens) (UniProt P10635). The experiment in a line: qHTS Assay for Inhibitors and Substrates of Cytochrome P450 2D6 (AID 891; active = well fitted curve in the direction sought with a large enough effect; an effect the other way counts as inactive or inconclusive; note: potency is the fitted concentration of half-maximal effect; nearly all actives have a fitted effect of over 60% in size). The note with it: recombinant CYP2D6, luciferin-ME EGE luminescence; series mostly up to 57.1 µM. Put shortly:
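Luminescent read-out of luciferin formed by 5 nM human CYP2D6 demethylating 30 uM Luciferin-ME EGE (Km level) over 60 min at room temperature after NADPH regeneration addition. Data normalized to full inhibition by 1.43 uM quinidine.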

A short description of assay [11]: qHTS Assay for Lipid Storage Modulators (AID 1519; calls by dose curve). As to conditions: Drosophila S3 cells, BODIPY lipid droplet/cell ratio, laser cytometry, cells loaded with oleic acid; for activity change, negative = inhibition: at 57.5 µM (top of the series). Put shortly:
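Cells seeded at 5,000 per well were treated with compounds over a concentration series and loaded with oleic acid (400 uM, as added). Lipid droplet fluorescence (488 nm excitation, 500-530 nm channel) was read by laser-scanning cytometry and normalized to 20 uM Triacsin C.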

The nature of assay [12]: Primary qHTS for small molecule stabilizers of the endoplasmic reticulum resident proteome: Secreted ER Calcium Modulated Protein (SERCaMP) assay (AID 1508630; active = well fitted curve in the direction sought with a large enough effect; an effect the other way counts as inactive or inconclusive; note: % is set by controls: 0 for no effect and ±100 for the full control effect). The note with it: SH-SY5Y GLuc-SERCaMP (Gaussia luciferase released on ER calcium loss) secretion, thapsigargin, luminescence; series mostly up to 38.4 µM. The method in brief:
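The SH-SY5Y reporter protocol was run at 3 concentrations up to 38.3 uM (primary) or 11 concentrations (follow-up): 16 h compound, 100 nM thapsigargin for 4 h, then extracellular luciferase luminescence.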

Assay [13] can be described thus: qHTS Assay for Identification of Small Molecule Agonists for Hypoxia Response Element Signaling Pathway (AID 914; active = well fitted activation curve with a large enough effect in the signal ratio, with a control signal flat, not every such curve was filed as active; the % refers to the signal ratio; note: % of control where 0% means no effect). As to conditions: ME-180 (cervical carcinoma) HRE-bla reporter, beta-lactamase ratio, CoCl2, 17 h; activation: stronger effect = higher value. Put shortly:
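A beta-lactamase reporter under hypoxia response element control in ME-180 cells served as the system. Compound titrations plus EC50 CoCl2 ran 17 h at 37 degrees Celsius; AC50 values were fitted from %Activity.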

Assay [14] has as its target Cytochrome P450 2C19 (Homo sapiens) (UniProt P33261). Nature of the assay: qHTS Assay for Inhibitors and Substrates of Cytochrome P450 2C19 (AID 899; active = well fitted curve in the direction sought with a large enough effect; an effect the other way counts as inactive or inconclusive; note: % is set by controls: 0 for no effect and ±100 for the full control effect; nearly all actives have a fitted effect of over 60% in size). As to conditions: recombinant CYP2C19, luciferin-H EGE luminescence; series mostly up to 57.1 µM. The method in brief:
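Signal comes from luciferase acting on luciferin released by CYP2C19-mediated hydroxylation of Luciferin-H EGE, 10uM (KM). Assay mix: 5nM enzyme, 50mM KPO4; 60 min at 37C with NADPH regeneration. Data normalized against 57uM ketoconazole.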

The mark [15] stands for this setting: measured here: cell count channel max response.
Where [16] appears, read: measured here: lipid channel max response.

Sequence of 3',5'-cyclic-AMP phosphodiesterase 4B (Homo sapiens) (Q07343 whole entry, looked up): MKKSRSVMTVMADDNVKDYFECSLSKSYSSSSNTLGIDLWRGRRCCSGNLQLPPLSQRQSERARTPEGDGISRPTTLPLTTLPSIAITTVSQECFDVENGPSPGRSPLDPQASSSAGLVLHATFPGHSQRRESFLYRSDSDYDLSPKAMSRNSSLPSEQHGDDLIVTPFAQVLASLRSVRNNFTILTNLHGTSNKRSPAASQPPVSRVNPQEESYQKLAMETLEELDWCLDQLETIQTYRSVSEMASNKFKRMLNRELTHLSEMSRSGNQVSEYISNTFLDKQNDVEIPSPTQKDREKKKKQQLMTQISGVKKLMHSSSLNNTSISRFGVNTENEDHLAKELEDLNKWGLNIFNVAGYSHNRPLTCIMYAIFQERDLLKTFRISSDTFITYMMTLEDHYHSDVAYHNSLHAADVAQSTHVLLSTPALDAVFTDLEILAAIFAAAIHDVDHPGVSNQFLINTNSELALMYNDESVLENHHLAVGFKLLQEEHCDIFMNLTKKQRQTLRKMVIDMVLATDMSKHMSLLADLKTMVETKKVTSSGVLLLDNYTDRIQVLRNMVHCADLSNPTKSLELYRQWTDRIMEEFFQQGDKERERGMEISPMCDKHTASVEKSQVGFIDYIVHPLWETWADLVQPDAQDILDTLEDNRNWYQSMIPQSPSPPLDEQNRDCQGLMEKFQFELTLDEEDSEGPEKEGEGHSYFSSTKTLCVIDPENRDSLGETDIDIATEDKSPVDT
Sequence of Lysosomal acid glucosylceramidase (Homo sapiens) (P04062 whole entry, looked up): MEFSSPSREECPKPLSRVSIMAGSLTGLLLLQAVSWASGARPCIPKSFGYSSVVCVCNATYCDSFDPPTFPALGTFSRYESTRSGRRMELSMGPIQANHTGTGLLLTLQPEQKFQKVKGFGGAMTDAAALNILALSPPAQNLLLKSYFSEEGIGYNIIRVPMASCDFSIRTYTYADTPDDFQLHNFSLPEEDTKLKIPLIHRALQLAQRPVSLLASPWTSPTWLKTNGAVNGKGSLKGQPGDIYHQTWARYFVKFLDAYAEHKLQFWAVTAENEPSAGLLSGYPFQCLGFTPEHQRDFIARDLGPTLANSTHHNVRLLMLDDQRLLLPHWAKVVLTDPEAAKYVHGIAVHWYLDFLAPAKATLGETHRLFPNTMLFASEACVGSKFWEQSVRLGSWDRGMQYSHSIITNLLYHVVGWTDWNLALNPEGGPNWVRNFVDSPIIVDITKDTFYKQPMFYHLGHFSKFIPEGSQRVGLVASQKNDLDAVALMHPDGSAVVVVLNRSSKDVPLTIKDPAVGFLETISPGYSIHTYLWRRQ
Sequence of Glucocorticoid receptor (Homo sapiens) (P04150 whole entry, looked up, the tested form may be a part): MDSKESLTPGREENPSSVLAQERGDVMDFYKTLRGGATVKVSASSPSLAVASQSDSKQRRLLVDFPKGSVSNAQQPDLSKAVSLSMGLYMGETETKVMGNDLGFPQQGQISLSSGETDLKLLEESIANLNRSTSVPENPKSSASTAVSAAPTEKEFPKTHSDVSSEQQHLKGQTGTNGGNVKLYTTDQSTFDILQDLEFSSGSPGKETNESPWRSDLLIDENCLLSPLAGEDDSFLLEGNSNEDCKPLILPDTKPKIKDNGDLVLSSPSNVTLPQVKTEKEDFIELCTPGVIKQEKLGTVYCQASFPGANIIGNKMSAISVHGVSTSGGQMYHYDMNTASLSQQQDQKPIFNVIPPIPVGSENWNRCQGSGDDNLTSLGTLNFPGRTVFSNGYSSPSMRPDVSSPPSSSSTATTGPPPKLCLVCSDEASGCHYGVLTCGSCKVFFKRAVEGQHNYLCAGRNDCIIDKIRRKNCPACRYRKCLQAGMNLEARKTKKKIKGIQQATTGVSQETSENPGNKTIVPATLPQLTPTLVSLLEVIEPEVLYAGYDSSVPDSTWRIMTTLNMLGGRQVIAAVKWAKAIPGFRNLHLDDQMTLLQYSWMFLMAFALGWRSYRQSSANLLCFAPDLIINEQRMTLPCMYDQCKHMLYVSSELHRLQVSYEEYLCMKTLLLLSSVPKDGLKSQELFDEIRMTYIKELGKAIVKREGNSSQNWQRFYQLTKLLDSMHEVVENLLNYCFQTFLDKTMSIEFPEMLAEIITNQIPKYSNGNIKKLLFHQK
Sequence of Cytochrome P450 1A2 (Homo sapiens) (P05177 whole entry, looked up): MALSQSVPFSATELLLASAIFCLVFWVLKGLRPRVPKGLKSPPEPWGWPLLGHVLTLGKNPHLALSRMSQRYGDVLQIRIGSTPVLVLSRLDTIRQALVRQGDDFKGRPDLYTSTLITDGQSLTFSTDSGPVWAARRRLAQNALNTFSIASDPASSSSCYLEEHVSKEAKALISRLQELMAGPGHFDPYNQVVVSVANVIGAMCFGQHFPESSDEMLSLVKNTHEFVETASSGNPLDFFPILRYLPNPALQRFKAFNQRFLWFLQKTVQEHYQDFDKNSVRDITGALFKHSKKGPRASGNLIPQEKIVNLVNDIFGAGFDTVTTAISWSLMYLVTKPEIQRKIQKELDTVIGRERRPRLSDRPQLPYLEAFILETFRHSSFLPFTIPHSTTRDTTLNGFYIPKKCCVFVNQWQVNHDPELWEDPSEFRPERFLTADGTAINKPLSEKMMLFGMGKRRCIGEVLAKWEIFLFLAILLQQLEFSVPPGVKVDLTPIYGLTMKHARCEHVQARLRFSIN
Sequence of Cytochrome P450 3A4 (Homo sapiens) (P08684 whole entry, looked up): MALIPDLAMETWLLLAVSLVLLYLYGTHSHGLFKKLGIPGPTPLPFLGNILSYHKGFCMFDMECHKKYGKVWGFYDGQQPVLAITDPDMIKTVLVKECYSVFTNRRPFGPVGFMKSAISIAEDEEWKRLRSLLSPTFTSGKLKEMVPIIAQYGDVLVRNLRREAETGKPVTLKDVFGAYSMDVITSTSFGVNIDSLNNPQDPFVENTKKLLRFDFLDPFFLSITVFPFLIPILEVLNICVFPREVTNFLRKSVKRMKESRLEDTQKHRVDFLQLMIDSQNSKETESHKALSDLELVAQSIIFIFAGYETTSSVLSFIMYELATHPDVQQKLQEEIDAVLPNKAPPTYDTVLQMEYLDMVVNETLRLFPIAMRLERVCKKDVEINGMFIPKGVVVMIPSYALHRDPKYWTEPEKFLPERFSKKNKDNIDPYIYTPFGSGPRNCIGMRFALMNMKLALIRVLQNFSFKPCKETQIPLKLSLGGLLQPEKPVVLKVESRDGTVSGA
Sequence of Cytochrome P450 2D6 (Homo sapiens) (P10635 whole entry, looked up): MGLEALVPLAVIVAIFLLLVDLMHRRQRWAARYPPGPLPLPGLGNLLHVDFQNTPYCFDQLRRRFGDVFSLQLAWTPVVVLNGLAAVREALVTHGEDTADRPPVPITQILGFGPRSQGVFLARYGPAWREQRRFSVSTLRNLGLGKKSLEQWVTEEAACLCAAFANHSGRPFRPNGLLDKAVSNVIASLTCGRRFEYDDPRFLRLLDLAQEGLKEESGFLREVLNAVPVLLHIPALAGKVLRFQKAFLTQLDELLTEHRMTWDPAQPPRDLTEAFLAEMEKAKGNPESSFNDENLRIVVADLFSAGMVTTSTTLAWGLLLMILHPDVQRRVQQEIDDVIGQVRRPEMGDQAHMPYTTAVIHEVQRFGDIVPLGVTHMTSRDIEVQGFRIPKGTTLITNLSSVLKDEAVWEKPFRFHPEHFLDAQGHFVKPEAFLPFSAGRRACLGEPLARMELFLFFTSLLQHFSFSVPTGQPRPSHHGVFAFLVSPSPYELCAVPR
Sequence of Cytochrome P450 2C19 (Homo sapiens) (P33261 whole entry, looked up): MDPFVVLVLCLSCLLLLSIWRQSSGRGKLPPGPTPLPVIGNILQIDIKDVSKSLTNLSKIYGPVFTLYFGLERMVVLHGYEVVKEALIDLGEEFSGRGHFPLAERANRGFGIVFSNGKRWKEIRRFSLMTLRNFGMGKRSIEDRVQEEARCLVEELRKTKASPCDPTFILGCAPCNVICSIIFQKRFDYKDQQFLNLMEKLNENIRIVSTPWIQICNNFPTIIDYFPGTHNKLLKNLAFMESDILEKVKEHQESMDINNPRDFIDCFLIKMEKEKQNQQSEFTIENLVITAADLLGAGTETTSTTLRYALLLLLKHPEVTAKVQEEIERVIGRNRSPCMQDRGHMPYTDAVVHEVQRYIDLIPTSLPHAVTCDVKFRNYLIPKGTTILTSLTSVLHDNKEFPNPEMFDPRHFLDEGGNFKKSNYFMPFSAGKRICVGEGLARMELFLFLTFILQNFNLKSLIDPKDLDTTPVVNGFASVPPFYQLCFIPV

With `CC(=O)N1CCC2(CCCN(C(c3ccccc3)c3ccccc3)C2)CC1`, the Potency in assay [1] was > 11.4 µM (inactive); in [3], 15.8 µM (active); in assay [6] it was > 46 µM (inactive); in assay [10] it was 7.94 µM (active). The activity change, negative = inhibition in assay [2] is -12.2% (inactive); in assay [4], 28.1% (inactive); in [11] it was 6.41% (inactive). Further, the activity, negative = inhibition in assay [5] is 17.6% (inactive). The compound was called inactive in assay [7]. The Potency entry in assay [8], in [9] and in [12] was “inactive” in each case. Further, the max response in assay [11] (setting [15]) was found to be 3.3%; in [11] (setting [16]) it was 12.6%.

On to `O=C(c1csnn1)N1CCC[C@@]2(CCN(Cc3nccs3)C2)C1`, for which the values for the Potency in assay [1], in [6] and in [10] were > 11.4 µM (inactive), > 46 µM (inactive) and 5.01 µM (active), respectively. Also, the values for the activity change, negative = inhibition in assay [2], in assay [4] and in assay [11] were 2.1% (inactive), 2.26% (inactive) and 6.67% (inactive), respectively. In addition, the Potency entry in [3], in assay [8], in [9] and in assay [12] was “inactive” in each case. Besides, the activity, negative = inhibition in assay [5] was -2.25% (inactive). Besides, the call in [7] was inactive. In addition, the activation in assay [13] was -0.307% (inactive). The max response was 15.7% in [11] (setting [15]) and 25.3% in [11] (setting [16]).

`O=C(c1csnn1)N1CCC2(CC1)CN(c1ccccc1)C2`: the Potency in assay [1] is > 11.4 µM (inactive); in assay [6], > 46 µM (inactive). In addition, the figures for the activity change, negative = inhibition in [2], in [4] and in [11] were -4.3% (inactive), -3.86% (inactive) and 4.49% (inactive), respectively. Also, the Potency entry in [3], in [8] and in assay [12] was “inactive” each time. Moreover, the activity, negative = inhibition in [5] is 4.17% (inactive). Also, the outcome in assay [7] was inactive. Also, the activation in assay [13] was -12.1% (inactive). Besides, the max response turned out to be 13.3% in assay [11] (setting [15]) and 20.7% in [11] (setting [16]).

As to `O=C(Nc1ccccc1)N1CC2(CCN(C(=O)c3ccncc3)CC2)C1`, the figures for the Potency in [1], in assay [3] and in [6] were > 11.4 µM (inactive), 10 µM (active) and > 46 µM (inactive), respectively. Further, the activity change, negative = inhibition is 12.1% (inactive) in [2], 7.64% (inactive) in assay [4] and 3.73% (inactive) in assay [11]. Further, in assay [5], the activity, negative = inhibition is -1.5% (inactive). Moreover, the outcome in [7] was inactive. Moreover, the Potency result in assay [8], in assay [9] and in assay [12] was “inactive” in each case. Also, the results for the max response in assay [11] (setting [15]) and in assay [11] (setting [16]) were -8.48% and -2.29%, respectively.

With `O=C(c1ccco1)N1CCC2(CCCN(C(c3ccccc3)c3ccccc3)C2)CC1`, the Potency in assay [1] is > 11.4 µM (inactive); in assay [3], 15.8 µM (active); in assay [6] it was > 46 µM (inactive). Moreover, the activity change, negative = inhibition is 26.1% (inactive) in assay [2], -80.8% (active) in assay [4] and 2.05% (inactive) in [11]. Besides, the activity, negative = inhibition in [5] is 19.8% (inactive). Also, the compound was called inactive in assay [7]. For the same compound, the Potency result in assay [8], in [9] and in assay [12] was “inactive” throughout. The max response in [11] (setting [15]) stood at 10.3%; in assay [11] (setting [16]) it was 13.5%.

With `COc1ccc(NC(=O)N2CCCC3(CCNCC3)C2)cc1`, the Potency in assay [1] is > 11.4 µM (inactive); in assay [6], > 46 µM (inactive). Besides, the activity change, negative = inhibition in [2] was -1.83% (inactive); in assay [4] it was 1.68% (inactive); in [11], 4.28% (inactive). Also, the Potency result in [3], in assay [8], in [9], in assay [14] and in assay [12] was “inactive” each time. The activity, negative = inhibition in assay [5] was 5.73% (inactive). In addition, in assay [7], the call was inactive. In addition, the max response in assay [11] (setting [15]) is -5.9%; in [11] (setting [16]) it was 0.941%.

(Values after PubChem BioAssay (NCATS).)
